Reference: PubChem BioAssay (NCATS)
Results filed as inconclusive are left out. Active and inactive are the calls of the source. Unless noted, the rule behind the calls is not given here.

How the values were obtained:
[1] = qHTS profiling of the MIPE4 collection as inhibitors of Plasmodium falciparum (DD2) proliferation (Rep 2) (AID 743346); details: P. falciparum Dd2 in erythrocytes, SYBR Green DNA, 72 h; at 28.5 µM unless noted
Summary of the method: (§1)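 Erythrocytes infected with P. falciparum (0.3% parasitemia, 2.5% hematocrit) incubated with compounds 72 h at 37 C, 5% CO2. Lysis with saponin/Triton buffer containing SYBR Green I, overnight at room temperature in the dark; DNA fluorescence (485/535 nm) normalised to 0.29 uM artemisinin and DMSO.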

[2] = qHTS profiling of the MIPE4 collection as inhibitors of Plasmodium falciparum (HB3) proliferation (AID 743347);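 note: plate controls were DMSO vehicle wells for no effect and artemisinin wells for full effect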; details: P. falciparum HB3 in erythrocytes, SYBR Green DNA, 72 h; at 28.5 µM unless noted
Summary of the method: as §1

[3] = High-throughput drug toxicity screening in the BPDCN cell line Gen2.2 (AID 1224824); details: Gen2.2 BPDCN cells; at 45.8 µM (top of the series) unless noted;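 note: cells exposed to compounds for 48 h before reading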
Summary of the method: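 Gen2.2, 500 cells/well, phenol red-free RPMI/10% FBS/Pen-Strep; 48 h cpd, 37 °C/5% CO2; CTG lum, 15 min RT. Norm: DMSO = 100%, bortezomib 9.2 uM final = 0%.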

[4] = High-throughput drug toxicity screening in the BPDCN cell line Cal-1 (AID 1224825); details: Cal-1 BPDCN cell viability, qHTS; at 45.8 µM (top of the series) unless noted
Summary of the method: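 Cal-1 cells, 500 per well in phenol-red-free RPMI with 10% FBS, exposed to compounds for 48 hours at 37C, 5% CO2. Viability read by CellTiter-Glo luminescence; percent activity normalized to DMSO (100%) and 9.2 uM bortezomib final (0%).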

[5] = qHTS assay for measurement of the activity of small molecule inhibitors on Zika virus induced Caspase-3 activity in human astrocytoma cells (AID 1224859; active = well fitted inhibition curve with a large enough effect;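 note: plate controls were ZIKV-infected untreated cells for no effect and uninfected cells for full effect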)
Summary of the method: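 SNB-19 astrocytoma cells, 250/well, pretreated 1 h with compounds, then Zika virus at 2 FFU/cell for 6 h at 37 C; Caspase-Glo 3/7 luminescence after 30 min; percent inhibition normalised to uninfected and infected controls.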

[6] = qHTS Screen of the MIPE 4.0 Collection Against Ewings Sarcoma (RDES) (AID 1259252; active = well fitted inhibition curve with a large enough effect; note: nearly all actives have a fitted effect of over 35% in size; note: potency is the fitted concentration of half-maximal effect)
Summary of the method: (§2)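 Log-phase cells in RPMI with 5% FBS attached for 4 h, then received compounds as a titration for 48 h at 37C, 5% CO2. Viability was read by CellTiter-Glo luminescence and normalized to DMSO and no-cell wells.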

[7] = qHTS Screen of the MIPE 4.0 Collection Against Ewings Sarcoma (TC71) (AID 1259253; active = well fitted inhibition curve with a large enough effect; note: nearly all actives have a fitted effect of over 40% in size; note: potency is the fitted concentration of half-maximal effect)
Summary of the method: as §2

[8] = qHTS Screen of the MIPE 4.0 Collection Against Ewings Sarcoma (EW8) (AID 1259255; active = well fitted inhibition curve with a large enough effect; note: nearly all actives have a fitted effect of over 35% in size; note: potency is the fitted concentration of half-maximal effect;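 for viability: 100% = DMSO-treated cells and 0% = medium-only wells without cells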)
Summary of the method: as §2

[9] = qHTS Screen of the MIPE 4.0 Collection Against Ewings Sarcoma (TC32) (AID 1259256; active = well fitted inhibition curve with a large enough effect; note: nearly all actives have a fitted effect of over 45% in size; note: potency is the fitted concentration of half-maximal effect)
Summary of the method: as §2

[10] = qHTS assay for measurement of the activity of small molecule inhibitors on Zika virus induced Caspase-3 activity in human iPSC derived neural progenitor cells (hNPCs) (AID 1224857; active = well fitted inhibition curve with a large enough effect; note: % of control where 0% means no effect; nearly all actives have a fitted effect of over 65% in size)
Summary of the method: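 Human iPSC-derived neural progenitor cells pretreated 1 hr with compounds, then infected with Zika virus (2 FFU/cell) for 6 hours at 37 C. Caspase-3/7 measured by Caspase-Glo luminescence; % inhibition calculated from induction scaled to uninfected (0%) and infected (100%) wells.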

## NS(=O)(=O)c1cccc2c1C(=O)c1cccc(O)c1C2=O
[1]
  parasite growth, % of control (lower = inhibition): 4.4%
[2]
  growth, % of control: 2.61%
[3]
  cell viability, % of control (lower = more cytotoxic): 5.1%
[4]
  viability (% of control): 3.92%
[5]
  Potency: inactive
[6]
  Potency: 18.7 µM (active)
[7]
  Potency: 18.7 µM (active)
[8]
  Potency: 11.8 µM (active)
[9]
  Potency: 1.87 µM (active)

## Cc1cccc(Nc2nc(-c3ccncc3)cs2)c1
[1]
  parasite growth, % of control (lower = inhibition): 42.6%
[2]
  growth, % of control: 17.7%
[3]
  cell viability, % of control (lower = more cytotoxic): 75.6%
[4]
  viability (% of control): 82.9%
[10]
  Potency: inactive

## COCCCCC(=NOCCN)c1ccc(C(F)(F)F)cc1
[1]
  parasite growth, % of control (lower = inhibition): 49%
[2]
  growth, % of control: 47.6%
[3]
  cell viability, % of control (lower = more cytotoxic): 56%
[4]
  viability (% of control): 88.3%
[10]
  Potency: inactive

## CO[C@H]1C=CC=C(C)C(=O)NC2=CC(=O)C(NCCN(C)C)=C(C[C@@H](C)C[C@H](OC)[C@@H](O)[C@@H](C)C=C(C)[C@@H]1OC(N)=O)C2=O
[1]
  parasite growth, % of control (lower = inhibition): 6.75%
[2]
  growth, % of control: 6.65%
[3]
  cell viability, % of control (lower = more cytotoxic): 4.49%
[4]
  viability (% of control): 3.52%
[5]
  Potency: inactive
[6]
  Potency: 0.235 µM (active)
[7]
  Potency: 0.235 µM (active)
[8]
  Potency: 0.235 µM (active)

## Cc1nnc(C(C)C)n1C1C[C@H]2CC[C@@H](C1)N2CC[C@H](NC(=O)C1CCC(F)(F)CC1)c1ccccc1 (stereo partly drawn)
[1]
  parasite growth, % of control (lower = inhibition): 55.4%
[2]
  growth, % of control: 92.4%
[3]
  cell viability, % of control (lower = more cytotoxic): 75.3%
[4]
  viability (% of control): 104%
[10]
  Potency: inactive

## C[N+](C)(C)CC(=O)O
[1]
  parasite growth, % of control (lower = inhibition): 93.5%
[2]
  growth, % of control: 85.2%
[3]
  cell viability, % of control (lower = more cytotoxic): 178%
[4]
  viability (% of control): 114%
[5]
  Potency: inactive
[7]
  Potency: inactive
[8]
  Potency: inactive
[9]
  Potency: inactive

## CCn1cc(C(=O)O)c(=O)c2ccc(C)nc21
[3]
  cell viability, % of control (lower = more cytotoxic): 120%
[4]
  viability (% of control): 113%
[5]
  Potency: inactive
[7]
  Potency: inactive
[8]
  Potency: inactive
[9]
  Potency: inactive

## CCOC1OC(=O)C[C@H]1NC(=O)[C@@H]1CCCN1C(=O)[C@@H](NC(=O)c1ccc(N)c(Cl)c1)C(C)(C)C (stereo partly drawn)
[3]
  cell viability, % of control (lower = more cytotoxic): 49.8%
[4]
  viability (% of control): 16.7%
[5]
  Potency: inactive
[7]
  Potency: inactive
[8]
  Potency: inactive

## NC[C@@H]1O[C@@H](O[C@H]2[C@@H](O)[C@H](O[C@@H]3[C@@H](O)[C@@H](N)C[C@H](N)[C@H]3O[C@H]3O[C@H](CN)[C@@H](O)[C@@H](O)[C@H]3N)O[C@H]2CO)[C@H](N)[C@@H](O)[C@@H]1O
[1]
  parasite growth, % of control (lower = inhibition): 90%
[2]
  growth, % of control: 99.6%
[3]
  cell viability, % of control (lower = more cytotoxic): 134%
[4]
  viability (% of control): 147%
[5]
  Potency: inactive
[7]
  Potency: inactive
[8]
  Potency: inactive

## NC(=O)c1cccc2[nH]c(-c3ccc([C@H]4CCCN4)cc3F)nc12
[1]
  parasite growth, % of control (lower = inhibition): 8.83%
[2]
  growth, % of control: 2.5%
[3]
  cell viability, % of control (lower = more cytotoxic): 104%
[4]
  viability (% of control): 19.9%
[6]
  Potency: 7.43 µM (active)
[7]
  Potency: 14.8 µM (active)
[8]
  Potency: 18.7 µM (active)
[9]
  Potency: 11.8 µM (active)

## O=C1NC(=O)C(=Cc2ccc(-c3ccc(F)cc3)o2)S1
[1]
  parasite growth, % of control (lower = inhibition): 91.6%
[2]
  growth, % of control: 75.6%
[3]
  cell viability, % of control (lower = more cytotoxic): 57.7%
[4]
  viability (% of control): 95.6%
[7]
  Potency: 23.5 µM (active)
[8]
  Potency: inactive

## C[C@@H]1CCN(C(=O)CC#N)C[C@H]1N(C)c1ncnc2[nH]ccc12
[1]
  parasite growth, % of control (lower = inhibition): 93.5%
[2]
  growth, % of control: 74.7%
[3]
  cell viability, % of control (lower = more cytotoxic): 52.4%
[4]
  viability (% of control): 110%
[7]
  Potency: inactive
[8]
  Potency: inactive
[9]
  Potency: inactive

## CC(=O)Oc1cc2c(s1)CCN(C(C(=O)C1CC1)c1ccccc1F)C2 (stereo not drawn)
[1]
  parasite growth, % of control (lower = inhibition): 40.2%
[2]
  growth, % of control: 57.5%
[3]
  cell viability, % of control (lower = more cytotoxic): 15.7%
[4]
  viability (% of control): 18.3%
[8]
  Potency: 3.72 µM (active)
[9]
  Potency: 2.96 µM (active)

## Oc1ccc(C2=Cc3ccc(O)cc3OC2)cc1
[1]
  parasite growth, % of control (lower = inhibition): 27.9%
[2]
  growth, % of control: 24.6%
[3]
  cell viability, % of control (lower = more cytotoxic): 16.5%
[4]
  viability (% of control): 3.88%
[6]
  Potency: 5.9 µM (active)
[7]
  Potency: 3.72 µM (active)
[8]
  Potency: 6.62 µM (active)
[9]
  Potency: 2.64 µM (active)

## COc1ccc(-c2coc3cc(O)ccc3c2=O)cc1
[1]
  parasite growth, % of control (lower = inhibition): 96.3%
[2]
  growth, % of control: 92.8%
[3]
  cell viability, % of control (lower = more cytotoxic): 191%
[4]
  viability (% of control): 109%
[7]
  Potency: inactive
[8]
  Potency: inactive
[9]
  Potency: inactive

## COC(=O)N[C@H](C(=O)N1CCC[C@@H]1c1ncc(-c2ccc(-c3ccc(-c4cnc([C@@H]5CCCN5C(=O)[C@@H](NC(=O)OC)C(C)C)[nH]4)cc3)cc2)[nH]1)C(C)C
[1]
  parasite growth, % of control (lower = inhibition): 24.9%
[2]
  growth, % of control: 14.2%
[3]
  cell viability, % of control (lower = more cytotoxic): 6.1%
[4]
  viability (% of control): 28.7%
[8]
  Potency: 26.4 µM (active)
[9]
  Potency: 26.4 µM (active)

## CS(=O)(=O)N(Cc1ccco1)CC(O)Cn1c2ccccc2c2ccccc21 (stereo not drawn)
[1]
  parasite growth, % of control (lower = inhibition): 58.2%
[2]
  growth, % of control: 16.4%
[3]
  cell viability, % of control (lower = more cytotoxic): 75.4%
[4]
  viability (% of control): 65.5%
[5]
  Potency: inactive

## NC1CCC(Nc2nc(Nc3ccc(C(=O)N4CCCCC4)cc3)c3ncn(-c4cccc(F)c4)c3n2)CC1 (stereo not drawn)
[1]
  parasite growth, % of control (lower = inhibition): 47.7%
[2]
  growth, % of control: 71.8%
[3]
  cell viability, % of control (lower = more cytotoxic): 208%
[4]
  viability (% of control): 101%
[6]
  Potency: inactive
[7]
  Potency: inactive
[8]
  Potency: inactive
[9]
  Potency: inactive

## CCCCCN(C)CCC(O)(P(=O)(O)O)P(=O)(O)O
[1]
  parasite growth, % of control (lower = inhibition): 114%
[2]
  growth, % of control: 90.7%
[3]
  cell viability, % of control (lower = more cytotoxic): 125%
[4]
  viability (% of control): 102%
[7]
  Potency: inactive
[8]
  Potency: inactive
[9]
  Potency: inactive

## O=c1c(O)c(-c2ccc(O)cc2)oc2cc(O)cc(O)c12
[1]
  parasite growth, % of control (lower = inhibition): 27.5%
[2]
  growth, % of control: 19.7%
[3]
  cell viability, % of control (lower = more cytotoxic): 140%
[4]
  viability (% of control): 13.1%
[7]
  Potency: 18.7 µM (active)
[8]
  Potency: 11.8 µM (active)

## C[C@H](NC(=O)c1sccc1OCc1ccc(Cl)cc1)c1ccccc1
[1]
  parasite growth, % of control (lower = inhibition): 10.7%
[2]
  growth, % of control: 3.82%
[3]
  cell viability, % of control (lower = more cytotoxic): 181%
[4]
  viability (% of control): 45.5%
[5]
  Potency: inactive

## N[C@H](CSC(c1ccccc1)(c1ccccc1)c1ccccc1)C(=O)O
[1]
  parasite growth, % of control (lower = inhibition): 16.2%
[2]
  growth, % of control: 4.68%
[3]
  cell viability, % of control (lower = more cytotoxic): 68.6%
[4]
  viability (% of control): 12%
[5]
  Potency: inactive
[9]
  Potency: inactive
